This is an account of results in the supplement of paper PMC6555819.

Experiment in all cases: PBM binding z-score (relative to random genomic background probes); higher = stronger binding; sequences stand for … in GC…GCGATTGACAGCGTAGAATGAAGG
The test system of assay [1] is FXR:RXRa (NR concentration 270 nM, RXRa partner concentration 90 nM). A digest of the protocol:
(§1)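 Binding z-scores were set against random background probes. The data came from custom Agilent 4×180K protein-binding microarrays carrying double-stranded probes with 34-nt variable regions, incubated 1 h with ligand-free nuclear receptor dimers. Partner-specific antibodies detected binding, and scanned fluorescence was regression-normalized.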

In assay [2] the test system is LXRa:RXRa (NR concentration 270 nM, RXRa partner concentration 90 nM). In short, it runs like this: as §1
Assay [3] relates to LXRa homodimer (NR concentration 270 nM). In short, it runs like this: as §1
The subject of assay [4] is LXRb:RXRa (NR concentration 270 nM, RXRa partner concentration 90 nM). In short, it runs like this: as §1
Assay [5] deals with LXRb homodimer (NR concentration 270 nM). In short, it runs like this: as §1
In assay [6] the test system is PPARa:RXRa (NR concentration 270 nM, RXRa partner concentration 90 nM). In short, it runs like this: as §1
Assay [7] relates to PPARg:RXRa (NR concentration 180 nM, RXRa partner concentration 90 nM). In short, it runs like this:
as §1

Assay [8] relates to PPARg:RXRa 270nM:90nM, anti-RXR (NR concentration 270 nM, RXRa partner concentration 90 nM). A digest of the protocol: as §1
The test system of assay [9] is PPARg:RXRa 30nM:10nM, anti-RXR (NR concentration 30 nM, RXRa partner concentration 10 nM). A digest of the protocol:
as §1

The test system of assay [10] is PPARg:RXRa 90nM:30nM, anti-RXR (NR concentration 90 nM, RXRa partner concentration 30 nM). A digest of the protocol: as §1
The subject of assay [11] is PPARg:RXRa DBDmut IVT, anti-RXR (DBD mutation: RXRa K156A/R161A, NR concentration 270 nM, RXRa partner concentration 90 nM). A digest of the protocol:
as §1

The subject of assay [12] is PPARg:RXRa IVT, anti-PPARg (NR concentration 270 nM, RXRa partner concentration 90 nM). A digest of the protocol: as §1
In assay [13] the test system is PPARg DBDmut:RXRa IVT, anti-PPARg (DBD mutation: PPARg1 K132A/R137A, NR concentration 270 nM, RXRa partner concentration 90 nM). In short, it runs like this:
as §1

Assay [14] concerns PPARg DBDmut IVT, anti-PPARg (DBD mutation: PPARg1 K132A/R137A, NR concentration 270 nM). In short, it runs like this: as §1
Assay [15] concerns PPARg homodimer (NR concentration 180 nM). In short, it runs like this:
as §1

The subject of assay [16] is PXR:RXRa (NR concentration 270 nM, RXRa partner concentration 90 nM). In short, it runs like this: as §1
The test system of assay [17] is PXR homodimer (NR concentration 270 nM). A digest of the protocol: as §1
Assay [18] concerns RARa:RXR (NR concentration 270 nM, RXRa partner concentration 90 nM). A digest of the protocol:
as §1

The test system of assay [19] is RARa homodimer (NR concentration 270 nM). In short, it runs like this: as §1
Assay [20] has as its system RARb:RXRa (NR concentration 270 nM, RXRa partner concentration 90 nM). In short, it runs like this: as §1

Turning to AGAACGAGGGCAATGAGTTGAGAGCACGGGTGGC, the PBM binding z-score is 0.342 in assay [1]; -0.0458 in assay [2]; -0.343 in [3]; -0.251 in assay [4]; -0.332 in [5]; 1.42 in assay [6]. Also, the PBM binding z-score was 1.39 in assay [7]; 1.17 in assay [8]; -0.064 in [9]; 0.763 in assay [10]; 2.9 in assay [11]; 2.73 in [12]. Moreover, the PBM binding z-score in [13] was 0.608; in [14], -0.139; in assay [15], 0.0206; in [16], 1.04; in assay [17] it was 1.92; in assay [18], 0.292. Also, the PBM binding z-score is -0.276 in assay [19] and 2.05 in [20].
Regarding GCTGCTAGGTCAACTGATGGTCCGCTAAAGCTCG, the PBM binding z-score in assay [1] was 3.85; in assay [2] it was 2.46; in assay [3], 0.00165; in assay [4] it was 1.92; in [5], -0.00733; in assay [6] it was 3.41. Also, the PBM binding z-score in assay [7] turned out to be 2.32; in assay [8] it was 2.97; in [9], 0.463; in assay [10] it was 1.97; in [11], 4.62; in assay [12] it was 3.92. Further, the PBM binding z-score in [13] is -0.331; in assay [14], -0.853; in assay [15] it was 0.857; in assay [16], 0.939; in assay [17], -0.584; in [18], 2.05. In addition, the PBM binding z-score in [19] was -0.897; in assay [20], 4.04.
Regarding TCTCGGAGGACACGAAGGTCAGAGCTTTCCAGAG, the PBM binding z-score in [1] was 1.16; in [2] it was 1.13; in assay [3], -0.0274; in assay [4], 0.923; in assay [5], -1.06; in assay [6] it was 1.98. The PBM binding z-score in [7] was 0.444; in [8], 1.45; in assay [9], 2.1; in [10] it was 1.96; in [11], 1.65; in assay [12] it was 0.886. In addition, the PBM binding z-score was -0.279 in assay [13]; -1.37 in [14]; 0.322 in assay [15]; 1.97 in assay [16]; 0.404 in assay [17]; 2.05 in assay [18]. Moreover, the PBM binding z-score in [19] is -0.212; in assay [20] it was 3.38.
Turning to CAAACTAGTTCAAAGGTCAAAGTCGAGCCAACCA, the PBM binding z-score in [1] is 7.5; in assay [2], 6.94; in assay [3] it was 5.57; in [4] it was 6.5; in assay [5] it was 2.97; in assay [6] it was 7.02. Besides, the PBM binding z-score amounted to 11 in assay [7]; 9.72 in assay [8]; 11.8 in [9]; 11.7 in assay [10]; 3.06 in assay [11]; 5.87 in assay [12]. The PBM binding z-score in [13] worked out at 1.03; in assay [14], 1.34; in [15] it was 6.05; in [16] it was 6.85; in assay [17], 3.08; in assay [18] it was 8.58. Besides, the PBM binding z-score is 3.93 in assay [19] and 5.27 in assay [20].
Regarding AGGATGAGGTTAAGATCAGGGAAACAGAATACAT, the PBM binding z-score in [1] was found to be 2.5; in assay [2], 2.06; in assay [3], 0.0836; in assay [4], 2.16; in assay [5], 0.492; in [6], 3.06. Also, the PBM binding z-score in [7] is 1.63; in assay [8] it was 1.38; in [9], 0.783; in [10], 1.01; in [11], -0.114; in assay [12], 0.973. Besides, the PBM binding z-score in assay [13] worked out at 0.72; in assay [14], 0.516; in [15], 1.27; in assay [16], 1.56; in [17], 1.2; in assay [18], 1.9. Further, the values for the PBM binding z-score in assay [19] and in assay [20] were 1.63 and 2.1, respectively.
For ATCTCTAGGTAAAGATAGTTCAGAGAATGCAAAT, the PBM binding z-score in [1] came to 0.206; in assay [2] it was 3.56; in assay [3] it was 0.259; in assay [4], 0.69; in assay [5] it was 0.411; in assay [6] it was 0.663. Also, the PBM binding z-score turned out to be 0.843 in assay [7]; 0.494 in assay [8]; 0.309 in assay [9]; 0.609 in assay [10]; 1.37 in assay [11]; 1.42 in assay [12]. The PBM binding z-score in [13] came out at 0.582; in assay [14], 1.54; in [15], 0.983; in assay [16], 0.864; in assay [17], 0.342; in [18], 0.707. For the same sequence, the results for the PBM binding z-score in assay [19] and in assay [20] were 0.924 and 0.573, respectively.
